Laboratory results as given in the supplement of paper PMC4466140.

B1: unnamed (peptide)
chain: LLLLFVPDSPYDPAI

Target: CaNbp2
Assay: SPOT peptide array binding signal intensity (averaged, normalized) (arbitrary units (background-subtracted, floor 0; scale differs between SH3 domains)); higher = stronger binding of the SH3 domain to the peptide
How it was run: (§1)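 Binding signal is given in arbitrary units that differ between domains and is the normalized, background-subtracted spot intensity averaged across replicates. Each GST-SH3 fusion from one of four yeast species was made in E. coli BL21(DE3), purified on glutathione Sepharose and incubated at 10 μg/ml overnight at 4°C on cellulose-bound synthetic 15-mer peptides in which cysteines were replaced by serines. Detection used anti-GST antibody, an HRP anti-mouse secondary and luminol, followed by imaging and Genespotter quantification.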

| Binder | SPOT peptide array binding signal intensity |
| --- | --- |
| B1 | 264 |

Target: CaRvs167
Assay: as above
How it was run: as §1

| Binder | SPOT peptide array binding signal intensity |
| --- | --- |
| B1 | 15.8 |

Target: CaRvs167-3
Assay: as above
How it was run: as §1

| Binder | SPOT peptide array binding signal intensity |
| --- | --- |
| B1 | 3.5 |

Target: CaSho1
Assay: as above
How it was run: as §1

| Binder | SPOT peptide array binding signal intensity |
| --- | --- |
| B1 | 611 |

Target: CaSla1-D1-D2
Assay: as above
How it was run: as §1

| Binder | SPOT peptide array binding signal intensity |
| --- | --- |
| B1 | 6.5 |

Target: CaSla1-D3
Assay: as above
How it was run: as §1

| Binder | SPOT peptide array binding signal intensity |
| --- | --- |
| B1 | 11.5 |

Target: ScAbp1
Assay: as above
How it was run: as §1

| Binder | SPOT peptide array binding signal intensity |
| --- | --- |
| B1 | ≤ 0 |

Target: ScBbc1
Assay: as above
How it was run: as §1

| Binder | SPOT peptide array binding signal intensity |
| --- | --- |
| B1 | 0.25 |

Target: ScBem1-D1
Assay: as above
How it was run: as §1

| Binder | SPOT peptide array binding signal intensity |
| --- | --- |
| B1 | 7 |

Target: ScBzz1-D1
Assay: as above
How it was run: as §1

| Binder | SPOT peptide array binding signal intensity |
| --- | --- |
| B1 | 31 |

Target: ScBzz1-D2
Assay: as above
How it was run: as §1

| Binder | SPOT peptide array binding signal intensity |
| --- | --- |
| B1 | 7 |

Target: ScCyk3
Assay: as above
How it was run: as §1

| Binder | SPOT peptide array binding signal intensity |
| --- | --- |
| B1 | 37 |

Target: ScFus1
Assay: as above
How it was run: as §1

| Binder | SPOT peptide array binding signal intensity |
| --- | --- |
| B1 | 1060 |

Target: ScHof1
Assay: as above
How it was run: as §1

| Binder | SPOT peptide array binding signal intensity |
| --- | --- |
| B1 | 2.25 |

Target: ScHse1
Assay: as above
How it was run: as §1

| Binder | SPOT peptide array binding signal intensity |
| --- | --- |
| B1 | 662 |

Target: ScLsb1
Assay: as above
How it was run: as §1

| Binder | SPOT peptide array binding signal intensity |
| --- | --- |
| B1 | ≤ 0 |

Target: ScLsb2
Assay: as above
How it was run: as §1

| Binder | SPOT peptide array binding signal intensity |
| --- | --- |
| B1 | ≤ 0 |

Target: ScLsb3
Assay: as above
How it was run: as §1

| Binder | SPOT peptide array binding signal intensity |
| --- | --- |
| B1 | ≤ 0 |

Target: ScLsb4
Assay: as above
How it was run: as §1

| Binder | SPOT peptide array binding signal intensity |
| --- | --- |
| B1 | 1 |

Target: ScMyo3
Assay: as above
How it was run: as §1

| Binder | SPOT peptide array binding signal intensity |
| --- | --- |
| B1 | ≤ 0 |

Target: ScMyo5
Assay: as above
How it was run: as §1

| Binder | SPOT peptide array binding signal intensity |
| --- | --- |
| B1 | ≤ 0 |

Target: ScNbp2
Assay: as above
How it was run: as §1

| Binder | SPOT peptide array binding signal intensity |
| --- | --- |
| B1 | 74 |

Target: ScPex13
Assay: as above
How it was run: as §1

| Binder | SPOT peptide array binding signal intensity |
| --- | --- |
| B1 | 0.25 |

Target: ScRvs167
Assay: as above
How it was run: as §1

| Binder | SPOT peptide array binding signal intensity |
| --- | --- |
| B1 | 0.333 |

Target: ScSho1
Assay: as above
How it was run: as §1

| Binder | SPOT peptide array binding signal intensity |
| --- | --- |
| B1 | 1530 |

Target: ScSla1-D1-D2
Assay: as above
How it was run: as §1

| Binder | SPOT peptide array binding signal intensity |
| --- | --- |
| B1 | ≤ 0 |

Target: ScSla1-D3
Assay: as above
How it was run: as §1

| Binder | SPOT peptide array binding signal intensity |
| --- | --- |
| B1 | 27.5 |

Target: SpAbp1-D1
Assay: as above
How it was run: as §1

| Binder | SPOT peptide array binding signal intensity |
| --- | --- |
| B1 | 1 |

Target: SpBbc1
Assay: as above
How it was run: as §1

| Binder | SPOT peptide array binding signal intensity |
| --- | --- |
| B1 | ≤ 0 |

Target: SpBzz1-D1
Assay: as above
How it was run: as §1

| Binder | SPOT peptide array binding signal intensity |
| --- | --- |
| B1 | 26 |

Target: SpBzz1-D2
Assay: as above
How it was run: as §1

| Binder | SPOT peptide array binding signal intensity |
| --- | --- |
| B1 | 1.5 |

Target: SpCyk3
Assay: as above
How it was run: as §1

| Binder | SPOT peptide array binding signal intensity |
| --- | --- |
| B1 | 25 |

Target: SpHof1
Assay: as above
How it was run: as §1

| Binder | SPOT peptide array binding signal intensity |
| --- | --- |
| B1 | 6.25 |

Target: SpHof1-2
Assay: as above
How it was run: as §1

| Binder | SPOT peptide array binding signal intensity |
| --- | --- |
| B1 | 5.5 |

Target: SpHof1-3
Assay: as above
How it was run: as §1

| Binder | SPOT peptide array binding signal intensity |
| --- | --- |
| B1 | 85.5 |

Target: SpHse1
Assay: as above
How it was run: as §1

| Binder | SPOT peptide array binding signal intensity |
| --- | --- |
| B1 | 1440 |

Target: SpLsb1
Assay: as above
How it was run: as §1

| Binder | SPOT peptide array binding signal intensity |
| --- | --- |
| B1 | ≤ 0 |

Target: SpLsb4
Assay: as above
How it was run: as §1

| Binder | SPOT peptide array binding signal intensity |
| --- | --- |
| B1 | 2 |

Target: SpMyo1
Assay: as above
How it was run: as §1

| Binder | SPOT peptide array binding signal intensity |
| --- | --- |
| B1 | 3 |

Target: SpNbp2
Assay: as above
How it was run: as §1

| Binder | SPOT peptide array binding signal intensity |
| --- | --- |
| B1 | 195 |

Target: SpPex13
Assay: as above
How it was run: as §1

| Binder | SPOT peptide array binding signal intensity |
| --- | --- |
| B1 | 20 |

Target: SpRvs167
Assay: as above
How it was run: as §1

| Binder | SPOT peptide array binding signal intensity |
| --- | --- |
| B1 | ≤ 0 |

Target: SpSla1-D1-D2
Assay: as above
How it was run: as §1

| Binder | SPOT peptide array binding signal intensity |
| --- | --- |
| B1 | 3 |

Target: SpSla1-D3
Assay: as above
How it was run: as §1

| Binder | SPOT peptide array binding signal intensity |
| --- | --- |
| B1 | 1 |
